13 compounds from PubChem BioAssay (NCI) can be followed below.

Holding throughout (assay): NCI-60 one-dose screen, 48 h (100 = growth as untreated, 0 = no growth, -100 = all killed)
What all share (settings): 10 µM unless noted

Assay [1] relates to NCI-H23 lung.
Assay [2] deals with NCI-H322M lung.
For assay [3], the system named is HOP-62 NSCLC.
For assay [4], the system named is NCI-H460 lung.
The subject of assay [5] is HOP-92 NSCLC.
The subject of assay [6] is NCI-H522 lung.
Assay [7] relates to A549/ATCC NSCLC.
The subject of assay [8] is 786-0 renal.
The test system of assay [9] is COLO 205 colon.
For assay [10], the system named is NCI-H226 lung.

This is part of a sample that, as a whole, favours compounds with a hit. Of some 83,000 tested, about 20% had one in any assay.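 Plates (96-well) were seeded with cells, treated with compound at one concentration, and incubated for 48 hours before percent growth was determined.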 Unmarked numbers belong to inactive results. Activity calls are given as the source filed them. The calls were made as follows: active = growth percent below 10; inactive = the rest.

Regarding `CN(C)CCN1C(=O)c2cccc3c(N)ccc(c23)C1=O`, the growth is 44.3% in [1]; 58.5% in [2]; 58.1% in [3]; -5.38% (active) in [4]; 19.9% in assay [5]; 7.81% (active) in [6]. Moreover, the growth is 6.47% (active) in assay [7], 36.9% in assay [8] and 8.15% (active) in [9].

In the case of `C#CCOc1ccc2ncnc(N3CCN(C(=O)CCl)CC3)c2c1`, the growth was 93.3% [8.25 µM] in assay [1]; 99.3% [8.25 µM] in [2]; 85% [8.25 µM] in assay [3]; 101% [8.25 µM] in [4]; 88.7% [8.25 µM] in assay [5]; -59.5% [8.25 µM] (active) in assay [6]. Also, the growth is 100% [8.25 µM] in assay [7], 94.5% [8.25 µM] in [8] and 96.1% [8.25 µM] in assay [9].

Take `COc1ccc(-c2nc3ccc(-c4nc5ccc(N6CCN(C)CC6)cc5[nH]4)cc3[nH]2)cc1OC`: the growth in assay [1] was 62.7%; in [10], 54.6%; in assay [2], 96.5%; in assay [4], 103%; in assay [5], 89.8%; in assay [6], 13.7%. For the same compound, the growth in assay [8] was 79.1%; in assay [9] it was 25.5%.

Consider `COc1ccc(/C=C/C(=O)c2cc(O)ccc2O)cc1`, for which the growth is 95.8% in [1]; 111% in [2]; 114% in assay [3]; 96.6% in assay [4]; 70.6% in [5]; -23.6% (active) in assay [6]. Further, the growth is 78.6% in assay [7], 96.5% in assay [8] and 99% in assay [9].

For `CSc1nc(Nc2cccc(NC(=O)/C(C#N)=C/c3c(Cl)cccc3Cl)c2)c(C#N)c(-c2cccc([N+](=O)[O-])c2)n1`, the growth in [1] was 57.9%; in assay [2], 85.5%; in assay [3], 89.7%; in assay [4] it was 71.7%; in [5] it was 59.8%; in [6], 38.8%. The growth was 92% in assay [7], 54% in assay [8] and 76% in assay [9].

For the compound `O=C1CC[C@H](c2ccc(O)c3c2C(=O)[C@@H]2O[C@@H]2C3=O)c2cccc(O)c21`, the growth in assay [1] was 94.4%; in [2] it was 98%; in assay [3] it was 79%; in assay [4] it was 97.1%; in [5], 38.4%; in assay [6] it was -29.4% (active). Also, the growth in assay [7] was 87.2%; in assay [8], 44.8%; in assay [9], -34.6% (active).

Regarding `CCOc1cc2c(cc1OCC)C(c1cc(OC)c(O)cc1Cl)NCC2` (centres undefined), the growth in [1] is 96.7%; in assay [2], 110%; in [3], 98.1%; in [4] it was 98.4%; in assay [5], 114%; in assay [6], 102%. For the same compound, the growth in assay [7] is 88.6%; in [8], 84.1%; in assay [9], -37.4% (active).

In the case of `CCN(CC)CCCCNc1c2ccc(Cl)cc2nc2ccc(OC)cc12`, the growth in assay [1] was -42.8% (active); in [2], -30.4% (active); in [3], 2.75% (active); in assay [4], -23.8% (active); in assay [5], -30.7% (active); in assay [6], -37.4% (active). The growth in [7] was 9.02% (active); in assay [8], -16.6% (active); in assay [9] it was -52% (active).

Regarding `CCC(=O)c1ccc(Cl)s1`, the growth is 104% in assay [1]; 134% in assay [2]; 109% in assay [3]; 99% in assay [4]; 102% in assay [5]; 93.7% in assay [6]. Further, the growth is 98.7% in assay [7], 105% in assay [8] and 101% in assay [9].

For the compound `O=C1C=CC(=O)N1c1ccc2c(c1)Cc1cc(F)ccc1-2`, the growth in assay [1] is 101%; in assay [2], 93%; in [3] it was 93.8%; in assay [4], 111%; in assay [5] it was 83.4%; in [6] it was 91.1%. Also, the growth in assay [8] is 112%; in [9] it was 94%.

Turning to `O=C(COc1ccc(/C=C2\CSc3ccccc3C2=O)cc1)Nc1nccs1`, the growth in assay [1] is 61.1%; in assay [2], 87.9%; in assay [3], 94.5%; in assay [4] it was 107%; in assay [5], 78.8%; in assay [6], 7.48% (active). Besides, the results for the growth in [7], in assay [8] and in assay [9] were 100%, 95.7% and 117%, respectively.

As for `COc1ccc(C(=O)c2sc3nc(C)cc(C)c3c2N)cc1OC`, the growth in assay [1] was 74.3%; in assay [2] it was 87.9%; in [3] it was 53.4%; in [4], 67.6%; in assay [5] it was 89.7%; in assay [6], -13.1% (active). The growth in [7] is 60%; in [8], 99.5%; in assay [9], 102%.

Take `O=C1C=C(O)C(=O)C(CC2=C(O)C(=O)C=C(O)C2=O)=C1O`: the growth in [1] was 113%; in [2], 105%; in assay [3] it was 104%; in assay [4], 104%; in assay [5] it was 109%; in assay [6], 92.1%. Further, the growth was 92% in [7] and 115% in [9].
